In PubChem BioAssay:
The source made the active and inactive calls.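 The calls were made as follows, unless noted: active = visually confirmed hit in the image check and inhibition above 20%; inconclusive = visually confirmed hit but inhibition not above 20%; inactive = no visual hit in the image check.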

How the values were obtained:
[1] = inhibitors of TNFa-induced NFkB p65 translocation, primary screen, imaging, HUVEC, MLSMR starter and 10KST1 sets (AID 438;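 active = inhibition above 20% together with a positive visual image hit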;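 also: compound added about 3h40 before a 20 min TNFalpha stimulation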;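 as to inhibition: signal is the nuclear over cytoplasmic p65 intensity ratio per well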); details: HUVEC TNFa-induced p65 nuclear translocation; cell count: measured here: nuclei count (cytotoxicity indicator), at 2.08 µM; inhibition: at 2 µM, stronger effect = higher value, 0% TNFa-plus-vehicle, 100% no-TNFa wells
[2] = inhibitors of mutant huntingtin aggregation, primary screen, imaging, exon1htt(103Q)mCFP cells, high-content imaging (AID 483;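 active = visual image review flags a hit and inhibition of aggregation exceeds 20%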;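 also: compound exposure lasted 3 days before fixation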;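 as to nuclei count: percent of the per-plate median nuclei count of sample wells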); details: exon1htt(103Q)mCFP cell line, aggregate imaging, at 2 µM; inhibition of aggregation: stronger effect = higher value; nuclei count: measured here: cell count, toxicity
[3] = inhibitors of E-selectin induction by TNFa, primary screen, imaging, HUVEC, immunofluorescence, MLSMR starter and 10KST1 sets (AID 487); details: HUVEC TNFalpha-induced E-selectin immunofluorescence imaging, at 2 µM; inhibition: stronger effect = higher value; nuclei count: measured here: cell number, toxicity;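 as to inhibition: signal is fraction of cell area covered by stained E-selectin grains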;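 as to nuclei count: 100% = median nuclei count of all wells on the same plate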
[4] = molecular target: Voltage-gated potassium channel subunit beta-2 (Rattus norvegicus) (UniProt P62483); assay: KvBeta enzyme negative modulators, primary screen, biochemical, NADPH fluorescence (AID 622;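 active = fluorescence slope higher than the sample average by over 3 SD, cut at about -0.22 in these data, passing the limit was not always enough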;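 also: slope of raw intensity against log time taken from 70 to 1610 s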); details: recombinant KvBeta, 4-cyanobenzaldehyde reduction, at 10 µM, stronger effect = higher value
Chain of Voltage-gated potassium channel subunit beta-2 (Rattus norvegicus) (P62483 whole entry, looked up): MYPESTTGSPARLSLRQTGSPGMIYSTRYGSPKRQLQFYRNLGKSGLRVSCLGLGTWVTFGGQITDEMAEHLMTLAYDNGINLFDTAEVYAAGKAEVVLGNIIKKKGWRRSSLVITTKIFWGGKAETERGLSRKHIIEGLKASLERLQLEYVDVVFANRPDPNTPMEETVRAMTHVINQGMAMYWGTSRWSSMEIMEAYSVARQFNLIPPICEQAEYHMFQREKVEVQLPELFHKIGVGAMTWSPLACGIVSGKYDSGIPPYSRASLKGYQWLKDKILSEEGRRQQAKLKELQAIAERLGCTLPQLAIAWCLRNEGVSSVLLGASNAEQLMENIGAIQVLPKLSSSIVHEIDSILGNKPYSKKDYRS

[5] = molecular target: Voltage-gated potassium channel subunit beta-2 (Rattus norvegicus) (UniProt P62483); assay: KvBeta positive modulators, primary screen, biochemical, NADPH fluorescence (AID 623;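 active = NADPH fluorescence slope more negative than the mean of all samples by about 3 SD, 99.7% confidence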;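 also: fluorescence intensity change per second fitted from 20 to 320 s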); details: Recombinant KvBeta, NADPH fluorescence decrease slope, 10 min; at 10 µM; stronger effect = lower value
[6] = molecular target: Alpha-2C adrenergic receptor (Homo sapiens) (UniProt P18825); assay: modulators of alpha2C/GIRK thallium flux, primary screen, cell-based, HEK293 alpha2C/GIRK1/2 (AID 624;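 active = fluorescence slope after compound addition differing from the mean of all screened samples at 99.7% confidence, in either direction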;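 also: slope of fluorescence ratio to pre-addition baseline per second over 15 to 24 s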); details: thallium flux BTC fluorescence, at 10 µM, actives lie on both sides
Chain of Alpha-2C adrenergic receptor (Homo sapiens) (P18825 whole entry, looked up): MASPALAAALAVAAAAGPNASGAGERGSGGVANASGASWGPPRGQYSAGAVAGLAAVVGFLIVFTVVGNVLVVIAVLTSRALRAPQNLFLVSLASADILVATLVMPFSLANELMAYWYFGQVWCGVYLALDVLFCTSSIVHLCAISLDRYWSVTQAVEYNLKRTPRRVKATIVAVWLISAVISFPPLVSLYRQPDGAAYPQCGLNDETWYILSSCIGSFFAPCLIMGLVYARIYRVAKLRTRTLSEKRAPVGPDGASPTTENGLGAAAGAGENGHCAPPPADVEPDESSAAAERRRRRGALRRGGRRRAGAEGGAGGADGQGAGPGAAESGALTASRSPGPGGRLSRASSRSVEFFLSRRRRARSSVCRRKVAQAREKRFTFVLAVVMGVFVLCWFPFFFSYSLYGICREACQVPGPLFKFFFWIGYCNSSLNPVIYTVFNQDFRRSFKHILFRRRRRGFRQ

[7] = inhibitors of Sendai virus-induced IRF3 signaling, primary screen, TLR/RLR signaling modifier project, cell-based, Sendai virus stimulus, luciferase, 10K MLSCN set (AID 602276;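 active = inhibition at or above 50% at 10 µM; inactive = inhibition below 50%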;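 also: firefly luciferase from ISG56 promoter only with Renilla not read in this screen; 0% = Sendai virus plus DMSO and 100% = medium plus DMSO without virus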); details: HEK293 RL24 IRF3 luciferase reporter, at 10 µM, stronger effect = higher value
[8] = inhibitors of poly I:C-induced TLR3 signaling, primary screen, cell-based, poly I:C stimulus, luciferase, 10K MLSCN set (AID 602277;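 active = inhibition of the reporter signal at or above 50%; inactive = inhibition below 50%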); details: HEK293-TLR3 RL24 IRF3 luciferase reporter, at 10 µM, stronger effect = higher value

With `COc1cccc(-c2nc(CS(=O)(=O)CC(=O)N3CCc4ccccc4C3)c(C)o2)c1` the cell count [1] was 813, the inhibition [1] was -17.7% (inactive) and the inhibition of aggregation [2] was -2% (inactive). For the same molecule, the nuclei count [2] was 93%, the inhibition [3] was -74.3% (inactive) and the nuclei count [3] was 117%. For the same molecule, the fluorescence slope [4] was -0.522 (inactive), the NADPH fluorescence slope [5] was -1.8e-05 (inactive) and the slope [6] was 0.00747 (inactive). The inhibition [7] was 6.4% (inactive) and the inhibition [8] was 16% (inactive).
With `CC(=O)Nn1c(C)nnc1-n1nc(C)cc1C` the cell count [1] was 594, the inhibition [1] was -9.2% (inactive) and the inhibition of aggregation [2] was 11.6% (inactive). The nuclei count [2] was 94.1%, the inhibition [3] was -52.4% (inactive) and the nuclei count [3] was 117%. For the same molecule, the fluorescence slope [4] was -0.474 (inactive), the NADPH fluorescence slope [5] was -9.2e-05 (inactive) and the slope [6] was 0.00573 (inactive). The inhibition [7] was 5.42% (inactive) and the inhibition [8] was 18.4% (inactive).
In the case of `CCOC(=O)N1CCC(c2cc(=O)n3[nH]cc(C(=O)OC)c3n2)CC1`, the cell count [1] was 534, the inhibition [1] was 6.8% (inactive) and the inhibition of aggregation [2] was -16.8% (inactive). For the same molecule, the nuclei count [2] was 58.3%, the inhibition [3] was 7.4% (inactive) and the nuclei count [3] was 103%. The fluorescence slope [4] was -0.541 (inactive), the NADPH fluorescence slope [5] was -1.8e-05 (inactive) and the slope [6] was 0.00674 (inactive). The inhibition [7] was 16.5% (inactive) and the inhibition [8] was 35.8% (inactive).
With `COC(=O)CC1SCCNC1=O` (stereo not drawn) the cell count [1] was 308, the inhibition [1] was 0.8% (inactive) and the inhibition of aggregation [2] was -7.1% (inactive). For the same molecule, the nuclei count [2] was 97.9%, the inhibition [3] was 38.9% (inactive) and the nuclei count [3] was 98.8%. The fluorescence slope [4] was -0.552 (inactive), the NADPH fluorescence slope [5] was 2e-05 (inactive) and the slope [6] was 0.00463 (inactive). The inhibition [7] was 0.969% (inactive) and the inhibition [8] was -5.15% (inactive).
For `O=C(CSCc1cccs1)N1CCCC1`, the cell count [1] was 228, the inhibition [1] was 3.9% (inactive) and the inhibition of aggregation [2] was -13.9% (inactive). The nuclei count [2] was 95%, the inhibition [3] was 18.9% (inactive) and the nuclei count [3] was 87.8%. The fluorescence slope [4] was -0.528 (inactive), the NADPH fluorescence slope [5] was -1.2e-05 (inactive) and the slope [6] was 0.00575 (inactive). For the same molecule, the inhibition [7] was -30.1% (inactive) and the inhibition [8] was -81.3% (inactive).
With `CCCCNC(=O)OCCNC(=O)NC` the cell count [1] was 314, the inhibition [1] was 2.9% (inactive) and the inhibition of aggregation [2] was -7.8% (inactive). The nuclei count [2] was 100%, the inhibition [3] was -62.2% (inactive) and the nuclei count [3] was 107%. For the same molecule, the fluorescence slope [4] was -0.317 (inactive), the NADPH fluorescence slope [5] was -2.2e-05 (inactive) and the slope [6] was 0.00519 (inactive). For the same molecule, the inhibition [7] was 7.22% (inactive) and the inhibition [8] was 2.44% (inactive).
For `Cc1ccc(Cn2ccc(NC(=O)c3cc(-c4cccs4)on3)n2)cc1`, the cell count [1] was 407, the inhibition [1] was 0.9% (inactive) and the inhibition of aggregation [2] was -11.4% (inactive). For the same molecule, the nuclei count [2] was 96.9%, the inhibition [3] was -33.4% (inactive) and the nuclei count [3] was 99.3%. The fluorescence slope [4] was -0.493 (inactive), the NADPH fluorescence slope [5] was -1.8e-05 (inactive) and the slope [6] was 0.00693 (inactive). For the same molecule, the inhibition [7] was -3.96% (inactive) and the inhibition [8] was -7.39% (inactive).
For `CC1Cc2ccccc2N1S(=O)(=O)c1ccc2c(c1)n(C)c(=O)c(=O)n2C` (stereo not drawn), the cell count [1] was 339, the inhibition [1] was 6.6% (inactive) and the inhibition of aggregation [2] was -25.5% (inactive). For the same molecule, the nuclei count [2] was 96.4%, the inhibition [3] was -21.1% (inactive) and the nuclei count [3] was 111%. The fluorescence slope [4] was -0.43 (inactive), the NADPH fluorescence slope [5] was 6.1e-06 (inactive) and the slope [6] was 0.00562 (inactive). The inhibition [7] was 19.2% (inactive) and the inhibition [8] was 17.1% (inactive).
For `COc1cc(NC2c3ccccc3C(=O)N2c2ccc(C)cn2)cc(OC)c1OC` (stereo not drawn), the cell count [1] was 619, the inhibition [1] was 5.5% (inactive) and the inhibition of aggregation [2] was 11.3% (inactive). For the same molecule, the nuclei count [2] was 85.2%, the inhibition [3] was -7.5% (inactive) and the nuclei count [3] was 109%. For the same molecule, the fluorescence slope [4] was -0.593 (inactive), the NADPH fluorescence slope [5] was 1.6e-05 (inactive) and the slope [6] was 0.00732 (inactive). For the same molecule, the inhibition [7] was -30.9% (inactive) and the inhibition [8] was -44.7% (inactive).
For `O=C(CCCn1c(=O)c2sccc2n(Cc2cc(=O)n3ccccc3n2)c1=O)NCc1ccco1`, the cell count [1] was 729, the inhibition [1] was -2.9% (inactive) and the inhibition of aggregation [2] was -3.9% (inactive). The nuclei count [2] was 106%, the inhibition [3] was -67.8% (inactive) and the nuclei count [3] was 116%. The fluorescence slope [4] was -0.575 (inactive), the NADPH fluorescence slope [5] was 3.3e-07 (inactive) and the slope [6] was 0.0069 (inactive). For the same molecule, the inhibition [7] was -12.7% (inactive) and the inhibition [8] was -8.56% (inactive).
In the case of `Cn1c(=N)c(S(=O)(=O)c2ccc(Cl)cc2)cc2c(=O)n3ccccc3nc21`, the cell count [1] was 294, the inhibition [1] was 1.6% (inactive) and the inhibition of aggregation [2] was -0.4% (inactive). For the same molecule, the nuclei count [2] was 97.1%, the inhibition [3] was 10.2% (inactive) and the nuclei count [3] was 94.5%. The fluorescence slope [4] was -0.405 (inactive), the NADPH fluorescence slope [5] was -4.7e-05 (inactive) and the slope [6] was 0.00398 (inactive). The inhibition [7] was 8.16% (inactive) and the inhibition [8] was 40.1% (inactive).
In the case of `C[C@H](NC(=O)NCc1cccs1)C(=O)O`, the cell count [1] was 378, the inhibition [1] was 4.3% (inactive) and the inhibition of aggregation [2] was -9.8% (inactive). The nuclei count [2] was 102%, the inhibition [3] was -52.5% (inactive) and the nuclei count [3] was 72.1%. For the same molecule, the fluorescence slope [4] was -0.576 (inactive), the NADPH fluorescence slope [5] was -5.7e-05 (inactive) and the slope [6] was 0.00368 (inactive). For the same molecule, the inhibition [7] was 5.25% (inactive) and the inhibition [8] was 4.63% (inactive).
For `CCc1nnc(SCC(=O)NC2CCCCC2)nc1CC`, the cell count [1] was 774, the inhibition [1] was -14.3% (inactive) and the inhibition of aggregation [2] was 11.4% (inactive). For the same molecule, the nuclei count [2] was 105%, the inhibition [3] was -62.4% (inactive) and the nuclei count [3] was 103%. For the same molecule, the fluorescence slope [4] was -0.536 (inactive), the NADPH fluorescence slope [5] was 2e-06 (inactive) and the slope [6] was 0.00672 (inactive). For the same molecule, the inhibition [7] was -5.14% (inactive) and the inhibition [8] was 5.98% (inactive).
